# Out of some 310,000 compounds screened, about 14,000 (4.5%) showed an effect of 50% or more. The effect is printed as a negative number. This is one part of a sample in which strong results are shown more often than they occur.
# Target: human ether-à-go-go-related gene (hERG) potassium channel (human, UniProt Q12809)
# Assay: primary screen, population patch clamp on CHO cells stably expressing hERG; higher = less effect of the substance
# 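Note: peak tail current of the secondary pulse compared with the same well before compound.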
# human ether-à-go-go-related gene (hERG) potassium channel, sequence (Q12809 whole entry, looked up): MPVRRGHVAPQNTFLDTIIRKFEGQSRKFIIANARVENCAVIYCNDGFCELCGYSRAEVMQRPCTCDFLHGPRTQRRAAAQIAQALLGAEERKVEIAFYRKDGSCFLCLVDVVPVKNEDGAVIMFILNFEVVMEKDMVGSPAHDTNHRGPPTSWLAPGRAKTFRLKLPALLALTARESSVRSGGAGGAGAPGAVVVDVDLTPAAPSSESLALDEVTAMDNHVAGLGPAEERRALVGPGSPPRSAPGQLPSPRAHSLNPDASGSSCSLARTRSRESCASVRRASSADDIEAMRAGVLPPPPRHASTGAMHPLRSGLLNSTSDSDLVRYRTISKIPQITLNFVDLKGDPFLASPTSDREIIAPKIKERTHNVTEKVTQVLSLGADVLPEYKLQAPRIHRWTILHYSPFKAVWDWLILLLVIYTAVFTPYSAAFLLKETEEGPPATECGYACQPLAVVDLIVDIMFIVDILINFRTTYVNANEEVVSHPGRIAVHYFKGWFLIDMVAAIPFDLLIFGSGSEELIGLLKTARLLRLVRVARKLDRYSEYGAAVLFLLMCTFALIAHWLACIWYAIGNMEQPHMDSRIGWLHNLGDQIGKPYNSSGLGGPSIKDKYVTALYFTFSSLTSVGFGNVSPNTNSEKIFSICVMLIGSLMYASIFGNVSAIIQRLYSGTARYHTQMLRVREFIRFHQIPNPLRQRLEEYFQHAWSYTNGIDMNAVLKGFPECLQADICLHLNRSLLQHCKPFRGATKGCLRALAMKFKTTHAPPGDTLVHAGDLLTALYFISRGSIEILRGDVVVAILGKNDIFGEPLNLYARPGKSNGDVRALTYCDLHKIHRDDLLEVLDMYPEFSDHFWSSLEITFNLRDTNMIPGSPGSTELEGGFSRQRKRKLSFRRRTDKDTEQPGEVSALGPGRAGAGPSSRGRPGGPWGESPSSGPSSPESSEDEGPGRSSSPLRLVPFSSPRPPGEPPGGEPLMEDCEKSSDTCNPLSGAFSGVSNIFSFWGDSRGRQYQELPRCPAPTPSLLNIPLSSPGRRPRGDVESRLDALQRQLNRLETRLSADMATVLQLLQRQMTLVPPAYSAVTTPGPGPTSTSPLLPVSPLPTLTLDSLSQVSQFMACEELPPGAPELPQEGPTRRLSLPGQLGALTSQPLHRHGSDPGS
row,SMILES,"hERG current change (%, negative = inhibition) at 10uM"
1,C=CCNc1nc(C2(C)CC3(CC(C)OC3=O)C(=O)O2)cs1 (stereo not drawn),-4.86%
2,Cc1cccc(C(=O)NCC(c2ccc(F)cc2)N2CCOCC2)c1 (stereo not drawn),-2.49%
3,O=S(=O)(NCc1ccccc1)c1ccc(Cl)c(S(=O)(=O)NCc2ccccc2)c1,-33%
4,CC(CSc1nnnn1-c1ccccc1)Cn1c(N2CCN(C)CC2)nc2c1c(=O)[nH]c(=O)n2C (stereo not drawn),-43.6%
5,COCCNC(=O)c1cc2nc(-c3ccccc3)cc(C)n2n1,7.82%
6,CCN1CCCC1Cn1cnc2c([nH]c3ccc(OC)cc32)c1=O (stereo not drawn),-66.1%
7,Cc1cc(C)n(C(=O)c2cccc([N+](=O)[O-])c2)n1,-5.46%
8,O=C(Nc1ccc(N2CCN(C(=O)c3ccco3)CC2)cc1)c1ccco1,20.7%
9,CN(C)S(=O)(=O)c1ccc(NC(=O)Cn2ccsc2=N)cc1,13.7%
10,CN(CC(=O)Nc1ccc(F)c(F)c1F)C1CCCCC1,-52.5%
11,CCOC(=O)c1nc(C)nc(Sc2n[nH]c(-c3cc(C(F)(F)F)cc(C(F)(F)F)c3)n2)c1C,-19.5%
12,Cc1ccc(S(=O)(=O)N2CCN(C(=O)CCC(=O)N3CCc4ccccc43)CC2)cc1,-62.2%
13,CCOC(=O)Nc1ccc2c(c1)N(C(=O)CCN(CC)CC)c1ccccc1CC2,-50.3%
14,COc1ccc(CCNC(=O)C2CCN(C(=O)c3ccc([N+](=O)[O-])cc3)CC2)cc1,-65.6%
15,COc1ccc(CCNC(=O)c2cccc3ccccc23)cc1OC,7.77%
16,Cc1ccc(C)c(/C=N/NC(=S)NC(C)C)c1,30.3%
17,COc1cccc(-c2nnc3sc(C4CCCCC4)nn23)c1,-45.2%
18,CC(=O)Nc1ccc(NCc2cccs2)cc1,6.07%
19,NC1=NC(=O)/C(=C\c2ccc(-c3ccc(Cl)cc3)o2)S1,9.15%
20,COc1ccc(OC)c(N(CC(=O)Nc2ccccc2)S(=O)(=O)c2ccccc2)c1,6.01%
21,CN(C)S(=O)(=O)c1ccc(C(=O)NCC2(N3CCCCC3)CCCCC2)cc1,-1.46%
22,O=C(NNS(=O)(=O)c1ccc(F)cc1)c1ccc(O)cc1,9.17%

row,SMILES,"hERG current change (%, negative = inhibition) at 10uM"
1,CCCCSc1n[nH]c(N)n1,14%
2,Cc1sc2ncn(CC(=O)NCc3ccco3)c(=O)c2c1-c1ccccc1,-11.8%
3,CCCc1cc(C(=O)NCc2ccco2)no1,9.57%
4,Cc1ccccc1S(=O)(=O)Cc1ccc(C(=O)NCCN2CCN(Cc3ccccc3)CC2)o1,-61.9%
5,CCCCCc1cc(=O)oc2c(C(CCN3CCCCC3)c3cc(OC)c(OC)c(OC)c3)c(OC)cc(OC)c12 (stereo not drawn),-74.6%
6,COc1ccccc1/C=C(/NC(=O)c1ccccc1)C(=O)NCCCn1ccnc1,2.6%
7,Cc1cccc(C)c1OCC(=O)N1CC2(C)CC1CC(C)(C)C2 (stereo not drawn),-7.94%
8,O=C(OCc1ccccc1)c1cc(S(=O)(=O)N2CCCCC2)ccc1N1CCOCC1,-27.3%
9,ON1C2CCCCC2N(O)C1c1ccccc1F (stereo not drawn),16.7%
10,OCCC1CN(Cc2nc(-c3ccccc3)cs2)CCN1C1CCCC1 (stereo not drawn),-66.4%
11,O=C(CSc1nc2ccccc2c(=O)n1Cc1ccco1)N1CCN(c2ccccc2)CC1,-74.9%
12,Cc1ccc(-c2cc(C(=O)NCC3CCCO3)c3ccccc3n2)cc1C (stereo not drawn),12.1%
13,COc1ccc(-c2[nH]n(-c3ccc([N+](=O)[O-])cc3)c(=O)c2C=NCCN2CCNCC2)cc1,-4.9%
14,Cc1cc(-c2ccccc2)n(-c2ccc(C(=O)N3CCN(c4ncccn4)CC3)cc2)n1,-56.4%
15,CC(C)c1ccc(S(=O)(=O)c2n[nH]n3c2nc(=O)c2ccccc23)cc1,-16.7%
16,CN(Cc1ccccc1)C(=O)c1ccc(NC(=O)C2=CSCCO2)cc1,-0.926%
17,COc1cccc(Nc2cc(C)nc3ccccc23)c1,-73.1%
18,Cc1ccc(C)c(OCC(=O)N(Cc2nnc(-c3ccccc3Cl)o2)C2CC2)c1,-20.9%
19,O=C(CCNS(=O)(=O)c1ccccc1)NNC(=O)COc1ccc(Cl)cc1,2.29%
20,O=C(NCCn1cccn1)C1CCC(=O)N(CCc2ccc(Cl)cc2)C1 (stereo not drawn),5.51%
21,Cn1cnnc1Sc1ccc(C(F)(F)F)cc1[N+](=O)[O-],2.45%
22,Cc1ccn2c(CN(C)CCn3nc(C)cc3C)c(C(=O)N3CCCCCC3)nc2c1,4.86%

row,SMILES,"hERG current change (%, negative = inhibition) at 10uM"
1,Cn1c(C(=O)NCCCN2CCN(c3cccc(Cl)c3)CC2)cc2c(=O)n(C)c3ccccc3c21,9.13%
2,CCc1ccc2nc(N(CCCN(C)C)C(=O)c3ccc(C(=O)c4ccccc4)cc3)sc2c1.Cl,-12.5%
3,Cc1c(NC(=O)CSc2ncnc3c2cnn3-c2ccccc2)c(=O)n(-c2ccccc2)n1C,-64.1%
4,O=C(NCc1nnc(SCC(=O)N2CCCC2)o1)c1ccc(F)cc1,14.3%
5,Cc1ccccc1Nc1nc(N)nc(CN2CCN(Cc3ccc4c(c3)OCO4)CC2)n1,-68%
6,O=C(COC(=O)c1ccco1)NCc1cccs1,12.4%
7,COc1ccc(CNc2nc3ccccc3n2CCN2CCOCC2)cc1,-64.6%
8,CC(/C=C/c1cccc([N+](=O)[O-])c1)=N/NC(=O)c1cccnc1,-22.7%
9,CCN(CC)CC(=O)N1c2ccccc2Sc2ccccc21,1.42%
10,Cc1ccc([N+](=O)[O-])cc1NC(=O)c1cccs1,18.4%
11,CN(C)S(=O)(=O)c1cc(C(=O)OCCn2cnc3c2c(=O)n(C)c(=O)n3C)ccc1Cl,-39.7%
12,COc1ccc(F)cc1CN1CCN(c2ncnc3scc(-c4ccccc4)c23)CC1,-41.6%
13,O=C(C1=NN(c2ccccc2)C2C(=O)N(c3cccc(Cl)c3)C(=O)C12)c1ccccc1 (stereo not drawn),1.55%
14,CC(=O)N1CCN(c2ccccc2NC(=O)c2ccco2)CC1,-38.9%
15,N#Cc1ccc(OCC(=O)Nc2cc(S(=O)(=O)N3CCCCC3)ccc2N2CCCCC2)cc1,-13.3%
16,C=CCn1c(=N)n(CC(=O)c2ccc(Br)cc2)c2ccccc21,-43.5%
17,CCc1ccc(NC(=O)CSc2nc3ccccc3c(=O)n2CCCN2CCC(C)CC2)cc1,-67.2%
18,COc1cccc(/C(O)=C2/C(=O)C(=O)N(Cc3ccco3)C2c2ccncc2)c1 (stereo not drawn),15.2%
19,OC1CCN(c2c3c(nc4cc(-c5ccc(F)cc5)nn24)CCC3)CC1,-7.45%
20,Cc1ccc(NC(=O)c2cccc(S(=O)(=O)NCc3ccccc3)c2)nc1,-50.7%
21,S=C(Nc1ccccn1)NC1CCCC1,-17.6%
22,COC(C[C@H]1O[C@@H]1C(=O)COCc1ccccc1)OC,4.27%

row,SMILES,"hERG current change (%, negative = inhibition) at 10uM"
1,Cc1ccc2c(c1)N(CCC(=O)N1CCC3(CC1)OCCO3)C(=O)CO2,-16.8%
2,CC(C)(O)C#Cc1ccc(CN2CCC(n3nccc3NC(=O)C3CC3)CC2)cc1,-19%
3,CC1CCCN(C(=O)CN2CCC(c3nc4ccc(Cl)cc4[nH]3)CC2)C1 (stereo not drawn),-67.8%
4,Cc1ccc(Nc2nc(N)nc(CN3CCCCCC3)n2)cc1,-72.1%
5,COc1ccc(/C=N/NC(=O)CCN2CCN(c3ccccc3)CC2)c(OC)c1OC,-3.73%
6,Cc1cc(C)n2nc(-c3sccc3-n3c(C)ccc3C)cc2n1,17.3%
7,CCn1c(SCC(=O)Nc2nonc2C)nnc1-c1ccoc1C,-1.18%
8,CCCCCC(=O)Nc1cccc(C2=NOC3(C2)C[C@@H](C(N)=O)N(C(=O)c2ccc(Cl)cc2)C3)c1 (stereo partly drawn),-29.6%
9,CCOC(=O)C1(CC2CC2)CCN(Cc2cnc(-c3ccccc3C)nc2)CC1,-10.4%
10,CCOC(=O)c1c(C)nc(-c2ccccc2)nc1NC(=O)CC,1.29%
11,CN(C)c1ccc(/C=C2\SC(N3CCCCC3)=NC2=O)cc1,-21.8%
12,CCOC(=O)N1CCN(CC(=O)Nc2ccc(C)c(Br)c2)CC1.Cl,-16.1%
13,COc1ccc(NC(=S)N2CCCN(Cc3cc(C)ccc3C)C2)cc1,-12.7%
14,O=C(CSc1nc2ccccc2s1)N1CCN(C(=O)c2ccco2)CC1,-41.3%
15,Cc1ccc(OCC(=O)Nc2ccccc2N2CCCC2)c(C)c1,-3.14%
16,COc1ccccc1NC(=O)c1cccc(S(=O)(=O)N2CCN(Cc3ccccc3)CC2)c1,-19.6%
17,CCN1CCN(C(=O)C2CCCN(c3ncnc4c3nc3n4CCCCC3)C2)CC1 (stereo not drawn),11.6%
18,Cc1noc(C(C)C)c1C(=O)Nc1ccc(-c2nnc3n2CCCCC3)cc1,-4.21%
19,Cc1ccc(OCC(O)Cn2c3ccccc3c3ccccc32)cc1 (stereo not drawn),8.1%
20,Cc1ccc2c(c1)C1CN(C)CCC1N2C(=O)COc1ccc(S(=O)(=O)N2CCOCC2)cc1 (stereo not drawn),-15.8%
21,Cl.O=C(c1ccc2c(c1)OCCO2)N1CCN(Cc2ccccc2)CC1,2.59%

# From paper PMC4336329 (PLoS ONE, 2015)
